Assay results from the supplement of paper PMC11417369.
Over roughly 25,000 sequences, “ln(normalized median fluorescence intensity)” has its median near 6.7; the highest 2% begin near 10. This excerpt belongs to a sample that is enriched for the highest values.

Tested on: PfHDP1 homeodomain (GST-tagged)
Experiment: gcPBM binding intensity (ln(normalized median fluorescence intensity)); higher = stronger DNA binding
How it was run: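 DNA-binding domains from P. falciparum, fused to GST and produced in E. coli, were put on an Agilent 4 × 180k double-stranded probe array for 1 h in 1× PBS holding 1% milk, 0.2 mg/ml BSA, 0.5% salmon testes DNA and 0.03% Triton X-100. Probes were primer-extended, 36 bp long and drawn from intergenic genomic regions, with negative controls included. After Alexa488 anti-GST antibody detection and a 488 nm scan, binding intensity was set as the highest Masliner-normalised natural-log median intensity across replicate spots of either probe orientation.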

Sequence | gcPBM binding intensity (ln)
CAAAAGGATATGCACACACACACACGGATATTTATA [CACACA_site7099] | 10.1
TGTGTATATGTGCAAAGTACAAAAAAGAAATTATTT [XGTACX_site7569] | 9.87
CTTATGTGCATACCTACACACTTACAGATATATATA [CACACA_site5622] | 9.61
AAATGTGAAAAAGAGTGTACCCGACTTGAAATTAAG [XGTACX_site8621] | 6.92
TATAAAAATAAGCACACACACAAATATATATTTATT [CACACA_site922] | 6.77
ATAATATTCGAGTGTGCACACAAACATACATATATA [CACACA_site3396] | 11.1
ATTACACATATAGTAGTGCAATAACTCCAAAAAAAA | 9.55
ACCCAATTTTTTAGTACACACATATAAATATATAAA [CACACA_site4944] | 6.86
TATATATATATATATTGTACTAATTGTGCAAATGAG [XGTACX_site682] | 10.9
ATTTTTTAAAAAGTAACACACACTCTTATATATAAT [CACACA_site9206] | 6.64
ATGATAATTATTAAGGGTACATAAAAATATATCTAT [XGTACX_site8969] | 6.36
TATATAATATAATGTAGTACATGTTTTATTTTTTAC [XGTACX_site7735] | 6.4
ATGTTTTTTATTCTTCGTACGTATGAACGATAGTGT [XGTACX_site4225] | 6.71
ATTGCTTTTCTTTTTGCACACTTATGCATATATATA [CACACA_site2584] | 10.4
AGGATATAAAGTTGTGCATGTCAAGTGCACCGTATT [TGCATGCA_site451] | 10.2
TTTCTTTTTAAATATATACACACCGTGGGTACATAT [CACACA_site9102] | 6.81
ATTAAAAAAAAAAAAAAAAAAAAAAAAAAAAAAAAA [CACACA_negctrl_site1060] | 6.3
TAAATTATAATATGCACACAAAATGTTATATTAAAA [CACACA_site376] | 9.55
TATTTATATGTATATACATGCACATATATATGAAAC [TGCATGCA_site1005] | 8.8
GGATTTATTTTATATACACACATACCTATATTTATA [CACACA_site7084] | 6.84
AAAAAAAAAAAAACTAGTACATATATATAGTATGAA [XGTACX_site6279] | 6.33
TAAAATAAATTGTGCACACATATTTATAAATATGAA [CACACA_site2331] | 10.7
ATACTATAATATAAAACACACATATGTACCTTCTAA [CACACA_site7323] | 6.67

Sequence | gcPBM binding intensity (ln)
ATTAAAAATTATATTTTATAAAAATTAAAAGAAATA [CACACA_negctrl_site65] | 6.47
AGAATTAAAAACAGTTGTACAAAAAGTTGTATAAAT [XGTACX_site411] | 7.41
TAATATAATATATGCACACAAATATGTATATATGTG [CACACA_site2134] | 9.77
ATATTTTATATAATAGTGCAAATAATATTAAATAAT | 9.78
AAATAATTTATATATTGTACAAATATTAAATGCGAA [XGTACX_site3390] | 7.16
GCTTATAAGATATGCACACACAACACTTACAAAAAA [CACACA_site817] | 9.27
ATAGTATATCAAAATTTGTAAATCATTCTCAATAAA [CACACA_negctrl_site430] | 5.94
ACTACGTGTCAAAAATATTAATTACAAATGAATAAA [GTGCAC_negctrl_site248] | 6.08
AAATAAAATAATAAAACATGCAAAAATAATGATTTA [TGCATGCA_site415] | 6.72
TTTTTTTTTGTTAAAGTGCATATATTAAATTTTCCT [GTGCAC_site9677] | 7.82
TATTAACAAAATTTTTAACACACAAAAAAAAAAAAA [CACACA_site8542] | 6.18
TTTTATGTTCTTAATGCACACTTATAAGTATCTTAT [CACACA_site4895] | 10.6
CTATAATATTAGTGCACACACAAAAATGTACTAAAC [CACACA_site6442] | 10.6
CAAAAAAACAAACACACACACACACCCATATATATA [CACACA_site3653] | 6.85
ATTATGCACAGACACACACACACACTACTAAAAAAT [CACACA_site7252] | 11.1
AAATAAAGAATATAAATACACACTTAAATATATATT [CACACA_site4007] | 6.44
TTGCAATAATGTTGCACACTAAATAGTCATATATAA [CACACA_site263] | 9.77
TTTTATTCCTTCTTTGCACACGTTTAAAAATATATA [CACACA_site2899] | 10.3
TTATAATAATTTTATGCACACAGAAAAATACAAGGT [CACACA_site9169] | 10.2
TTCTTGTTCCTGAAAGTGCATATAACAAAAATAACA [GTGCAC_site9635] | 8.06
TTATATAATTTAATAGTGCAATTATATTAATTTTTC | 8.66
TTATTATTCATATATTCACACATTAAAATTTTTCAA [CACACA_site4243] | 6.62
AATTATAAATCTTGCACACAAAAAAAATAATAAAAA [CACACA_site2434] | 8.67

Sequence | gcPBM binding intensity (ln)
AATGTATTAAAATTACGTACATATGCACATTTTATA [XGTACX_site5046] | 8.53
TGTATTAAAAATTTGGTGCAACTTTTACATAATAAT | 10.8
ATAATTATTAAGAGAACATGCAAAATATATATGTTT [TGCATGCA_site503] | 6.68
ACTTTTTTGAACAACGTGCACGTATTCATAACAAAA | 10.6
ATACGCACACATATATGTACATATTGTATATATATA [XGTACX_site3962] | 8.34
ATATATATATATATAGTGCACATTTATATAATTATT | 10
ATATATTTTATATGTGTGCACTATATATATATATAT | 10.8
CGTATTATTTTATAAACACACAAGGGGGCATGTATA [CACACA_site6489] | 7.82
TGGAGGTCAGTTCACAGTACCCAGGAAATCTACGGA [XGTACX_site1995] | 5.93
ATATATATTATTTCTACACACATATATATAATATGT [CACACA_site3374] | 6.9
ATATATCTACAAATATGTACACACACACATATATAT [XGTACX_site1075] | 6.9
GTATCAATAAAAAACAGTACATATATAATATATTTA [XGTACX_site1083] | 6.24
TAAAATAGAAATATATGTACATATATATATGTATAT [XGTACX_site4134] | 6.4
TTTTTCATAAGAAGCACACAAAAAATGATAGAGAAT [CACACA_site1417] | 7.39
CATTTTTTTTTATAAATACACACGTACGGGTGCATA [CACACA_site1569] | 7.38
TATATATATATAATAGTGCATAAATAAATATATAAA | 9
TATTTTTATTATATGGTGCATATATACATACATATA | 9.96
TTTATATATAAATATATATATATATATATATATATA [TGCATGCA_negctrl_site121] | 9.28
TGTATGTATAATTGAGTGCACAGAAAAAAAAAAGAA | 10.6
TAAATTATAACGTGCACACATATTTAAAATGAAATG [CACACA_site2820] | 10
ATGTATGTATAATATACACACTCACAAGCATTCAAA [CACACA_site4306] | 6.75
ATAAAAATATAAACATGTACATAAAAATCTATATAT [XGTACX_site405] | 6.72
TAATATAATGATGCAGTGCATATGTTAAAATGAAAA | 8.68

Sequence | gcPBM binding intensity (ln)
TATATATATATATATGTGCACATTTATTGCCTTTGC | 10.6
GAAATAATTTCATATACACACATATACATACATACA [CACACA_site1358] | 7.13
TTATTTGAACAATATGCACACATTTTATTTATTTTA [CACACA_site3420] | 10.1
TATCATTGTTCATGCTTGCACTTTTGTTACTGTTCC [GTGCAC_site9425] | 6.75
ATATGTATGTATTTATTATTGTGCATTGTATTTATA [CACACA_negctrl_site664] | 10.3
TATTTTTATCAATTCACACATAAATATATTTATATG [CACACA_site5547] | 6.57
TGAACATATTAAAATTGTACATATGCACAATATGTA [XGTACX_site6801] | 9.28
TCATACAATATTAAATGTACATATATATATATATAT [XGTACX_site8828] | 9.25
TGTAGACTACATAGTAGTACATAATATATACATATA [XGTACX_site367] | 6.21
TATGTTATATAATATTGTACACAAAATGGTTTCTAT [XGTACX_site7686] | 6.73
ATATTATCCCTATTTGCACACAAGAGTAATTTTTTA [CACACA_site3908] | 10.4
CCATTTTAAATATGCACACAGATGCACTAACACATT [CACACA_site5099] | 10.6
TTTATATTCTTAAGTGTGCACTATATATATATATAT [GTGCAC_site9719] | 10.5
CAATAAATCGAAATCGTGCACGGACACATGCAGTAG | 10.9
TTTTAATTTATTTATGCACACATATATAATTACACA [CACACA_site8126] | 10.1
ATATTTTCAGTTCTCCATTATGTTCCCATTATTTTT [CACACA_negctrl_site990] | 7.03
GCGTGTGTACAATGAGTGCATATCTAAAGGGAAGAT | 9.43
AATATAATATAATGCACACATAAAACAAAAAAAAAA [CACACA_site3012] | 10.2
CAAAATGATATGACAACACACAACCTATAGTAAGAC [CACACA_site1287] | 6.91
AATATTTATGGGTGCACACAAACATACAGATATATA [CACACA_site5810] | 10.3
ATACCATATAATTATGTGAGAAAATATAATATTCAT [CACACA_negctrl_site310] | 6.55
CCACGTATACGATGCACACGTATGCTTTATATATAG [CACACA_site4108] | 8.58
ATAACATGAACATATGTTACACAAACATACATACAT [XGTACX_negctrl_site365] | 6.77
